# The list is not random: actives were taken first. Their share in the collection is about 1.2%.
# KCNH2 3.1 block = blocks the human KCNH2 3.1 channel isoform; activity change, % (tested at about 1.8 µM); AID 720553; 340,000 compounds, 0.95% hits; U2OS KCNH2 3.1, thallium flux FluxOr; stronger effect = lower value;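 active = maximum activity change below -70%; inconclusive = maximum activity change from -70% to -50%; inactive = maximum activity change above -50%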;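 also: thallium influx rate constant from kinetic fluorescence after stimulation buffer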
#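 Virally transduced U2OS (3.1 isoform, 4 h infection in dark at RT) → overnight 37 C → FluxOr + Red40 in HBSS/HEPES, 45 min → stimulation buffer, 2 min kinetic read → rate constant vs DMSO controls.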
# KCNH2 WT inh = KCNH2 (human, wildtype) channel inhibition. Q12809. U2OS, BacMam KCNH2, thallium flux FluxOr; stronger effect = lower value. activity change, % at 1.84 µM. 340,000 compounds, 0.37% hits. AID 720551;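 active = maximum activity change below -70%; inconclusive = maximum activity change between -70% and -50%; inactive = maximum activity change above -50%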
#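 U2OS cells transduced with wild-type KCNH2 virus are loaded with FluxOr dye for 45 min, and thallium flux is measured in kinetic reads before and after stimulation buffer. Rate constants are normalized to DMSO controls.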
# KinaseGlo FLuc = counter-screen: inhibitors of Kinase-Glo firefly luciferase | Potency, µM (top dose mostly 38.3 µM), inactives show at the highest dose activity change, negative = inhibition, most hits filed as inhibitors | Q27757 | 200,000 compounds, 0.28% hits | AID 1379 | Kinase-Glo luciferase, ATP luminescence, 8 min; active = well fitted inhibition curve with a large enough effect; inconclusive = small, poorly fitted or top-dose-only effect; also: potency is read from the fitted curve at half-maximal effect; nearly all actives have a fitted effect of over 60% in size
#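 Luminescence was the read-out, taken after 8-minute incubation at ambient temperature. Luciferase turned over luciferin with 10 uM ATP in imidazole pH 7.2 buffer containing KCl, MgCl2, Tween 20 and BSA.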
# The depositor's hits bear a star; ? = inconclusive; . = not tested or not shown; [ ] = dose if it differs, or a comment. % is scaled to controls: 0 for no effect and ±100 for the full control effect.
SMILES,KCNH2 3.1 block,KCNH2 WT inh,KinaseGlo FLuc
CCN(CC)CCCNC(=O)C1CCC(CNS(=O)(=O)c2c(C)cc(C)cc2C)CC1 (configuration not stated),-12,10,.
CC(C)(C)c1ccc(NC(=O)N2CCN(c3ccc([N+](=O)[O-])cn3)CC2)cc1,-103*,3,.
O=C(CCc1nnc2ccc(NCc3ccccc3)nn12)NCC1CCN(C2CCCC2)C1 (configuration not stated),-5,-2,.
CCc1ccc(CN2CCC(n3nccc3NC(=O)c3ccccc3C)CC2)cc1,-101*,-4,.
Cc1ccc(N(Cc2ccccc2)C(=O)c2cc(S(=O)(=O)N3CCOCC3)ccc2N2CCCC2)cc1,-3,-5,.
CCOc1ncccc1C(=O)Nc1ccc(S(=O)(=O)Nc2cc(C)nc(C)n2)cc1,7,5,.
CCO/C=C/C(O)(CNC(=O)c1ccc(C(C)(C)C)cc1)C(F)(F)F (configuration not stated),-72*,6,2%
COc1ccc(/C=C(\NC(=O)c2ccc([N+](=O)[O-])cc2)C(=O)NCCCn2ccnc2)cc1,-35,-111*,.
COCCn1c(SCC(=O)NCc2ccc3c(c2)OCO3)nnc1-c1c[nH]c2ccccc12,-215*,-149*,-1%
C[C@H]1CN([C@@H](C)CO)C(=O)c2c(c3ccccc3n2C)-c2ccccc2CO[C@H]1CN(C)C(=O)[C@@H]1CCCN1C,-7,-12,.
CCOc1ccc(C(=O)Nc2ccc(NC(=O)c3ccco3)c(Cl)c2)cc1Cl,-72*,2,-2%
Cc1ccccc1NC(=O)c1c(C)nc(SCC(=O)OCc2ccccc2)c(C#N)c1-c1ccc(F)cc1,-114*,1,2%
Cc1nn(-c2cccc(Cl)c2)c2c1C(c1ccncc1)C(C#N)=C(N)O2 (configuration not stated),-3,-2,-3%
O=C(CCNC(=O)C1CCN(S(=O)(=O)c2ccc(F)cc2)CC1)NCc1ccc(Cl)cc1,-113*,-22,.
COc1ccc(CCNC(=O)c2cccc(Br)c2)cc1OC,-8,-4,.
O=C(Nc1cccc(-c2nc3ccccc3s2)c1)c1ccc2c(c1)OCO2,10,2,-1%
CC[C@@H](C)[C@H](NC(=O)OCc1ccccc1)c1nnc([C@@H](NC(=O)OCc2ccccc2)[C@@H](C)CC)o1,-86*,5,.
CCCn1c(N)c(C(=O)CSc2nnc(C3CC3)n2C2CC2)c(=O)[nH]c1=O,10,3,.
CCOC(=O)CSc1nnc(Cc2ccccc2)n1-c1ccc(C)cc1,2,1,1%
COc1cccc(COc2ccc3ccc(=O)oc3c2)c1,-74*,-4,.
Cc1sc2nc(CSc3ccccc3)nc(N3CCC(C(N)=O)CC3)c2c1C,3,.,-2%
CN(C)c1cccc(C(=O)NNC(=O)CSc2ccccc2)c1,11,13,.
CCOc1ccc(OCC(O)CN2CCc3ccccc3C2)cc1 (configuration not stated),?,32,.
OCC1(CCOc2ccccc2)CCN(Cc2ccc3c(c2)OCCO3)CC1,-48,5,-7%
O=C(Nc1ccc([N+](=O)[O-])cc1)C(c1ccccc1)c1ccccc1,-79*,7,.
SMILES,KCNH2 3.1 block,KCNH2 WT inh,KinaseGlo FLuc
CCOC(=O)C1(CCOc2ccccc2)CCN(Cc2ccncc2)CC1,5,10,-1%
CSc1ccccc1NC(=O)CN(C)Cc1c(O)ccc2ccccc12,18,-1,.
Cc1cccc(NC(=O)CSc2nc3ccccc3c(=O)n2C)c1,17,3,.
CCn1c(SCc2ccccc2F)nnc1-c1ccncc1,10,3,.
C=CCCCCCCCCc1nc(SCC(=O)O)n[nH]1,-8,3,.
COC(=O)C[C@H]1C[C@@H]2c3cc(NC(=O)CN(C)C)ccc3O[C@@H]2[C@H](CO)O1,8,-11,.
CN(C)CCCNC(=O)C[C@H]1C[C@H](C(=O)N2CCCCC2)[C@@]2(CCc3ccccc3)c3[nH]c4ccc(Cl)cc4c3CCN2C1=O,-47,-120*,.
C=CC[C@@H](CC(=O)N[C@H](CO)Cc1ccccc1)C(=O)N[C@H](COC(=O)[C@@H](CC=C)Cc1ccc(F)cc1)Cc1c[nH]c2ccccc12,-12,-7,.
S=C(NCCc1ccccc1)N1CCN(C23CC4CC(CC(C4)C2)C3)CC1,-88*,-6,-2%
CC(C)CC(NC(=O)OC(C)(C)C)c1cn([C@@H](CCCCNC(=O)OC(C)(C)C)C(=O)N2CCN(C(=O)OC(C)(C)C)CC2)nn1 (some centres not stated),0,-2,.
CCC(=O)c1ccccc1OCCCN1CCC(Cc2ccccc2)CC1,-100*,-131*,.
Fc1cccc(Cc2noc(CN3CCN(C4CCc5ccccc5C4)CC3)n2)c1 (configuration not stated),-85*,-24,2%
COc1ccc2c(c1)C=C(CN1CCN(Cc3ccccc3C)C(CCO)C1)CO2 (configuration not stated),-28,6,.
Cc1cc(C)cc(-c2cc3c(c(-c4c(O)c(-c5cc(C)cc(C)c5)cc5c4CCCC5)c2O)CCCC3)c1,.,.,0%
COc1ccc(-n2nc3c(c2NC(=O)CC(C)C)CS(=O)C3)cc1 (configuration not stated),-7,-12,.
CCOc1ccc(NC(=O)c2cnccn2)cc1,0,1,-24%

# From PubChem
